Calls of active or inactive are those of the source. Unless noted, no rule for the calls is given here.
Key:
[1] = compounds binding Alexa647 anti-His antibody – biochemical, small-molecule microarray, 635 nm fluorescence, artefact control for SMM control protein annotation, primary screen (AID 1128); conditions: higher = more signal;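 also: score merges feature fluorescence with signal-to-noise for each printed compound spot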
[2] = system: Human papillomavirus type 1a E7 protein (residues 1-88); experiment: HPV1a E7 small-molecule binders, primary screen, biochemical, small-molecule microarray, residues 1-88, 635 nm (AID 1129); conditions: small-molecule microarray binding, fluorescence 635 nm; higher = more signal
[3] = molecular target: Focal adhesion kinase 1 (Homo sapiens) (UniProt Q05397); experiment: PTK2 protein binding on printed compound slides – biochemical, small-molecule microarray, 635/667 nm fluorescence, BSA, DTT, primary screen (AID 1130); conditions: 635 nm fluorescence, higher = more signal;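 also: composite of spot emission at 667 nm and signal to noise over triplicate slides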
Chain of Focal adhesion kinase 1 (Homo sapiens) (Q05397 whole entry, looked up): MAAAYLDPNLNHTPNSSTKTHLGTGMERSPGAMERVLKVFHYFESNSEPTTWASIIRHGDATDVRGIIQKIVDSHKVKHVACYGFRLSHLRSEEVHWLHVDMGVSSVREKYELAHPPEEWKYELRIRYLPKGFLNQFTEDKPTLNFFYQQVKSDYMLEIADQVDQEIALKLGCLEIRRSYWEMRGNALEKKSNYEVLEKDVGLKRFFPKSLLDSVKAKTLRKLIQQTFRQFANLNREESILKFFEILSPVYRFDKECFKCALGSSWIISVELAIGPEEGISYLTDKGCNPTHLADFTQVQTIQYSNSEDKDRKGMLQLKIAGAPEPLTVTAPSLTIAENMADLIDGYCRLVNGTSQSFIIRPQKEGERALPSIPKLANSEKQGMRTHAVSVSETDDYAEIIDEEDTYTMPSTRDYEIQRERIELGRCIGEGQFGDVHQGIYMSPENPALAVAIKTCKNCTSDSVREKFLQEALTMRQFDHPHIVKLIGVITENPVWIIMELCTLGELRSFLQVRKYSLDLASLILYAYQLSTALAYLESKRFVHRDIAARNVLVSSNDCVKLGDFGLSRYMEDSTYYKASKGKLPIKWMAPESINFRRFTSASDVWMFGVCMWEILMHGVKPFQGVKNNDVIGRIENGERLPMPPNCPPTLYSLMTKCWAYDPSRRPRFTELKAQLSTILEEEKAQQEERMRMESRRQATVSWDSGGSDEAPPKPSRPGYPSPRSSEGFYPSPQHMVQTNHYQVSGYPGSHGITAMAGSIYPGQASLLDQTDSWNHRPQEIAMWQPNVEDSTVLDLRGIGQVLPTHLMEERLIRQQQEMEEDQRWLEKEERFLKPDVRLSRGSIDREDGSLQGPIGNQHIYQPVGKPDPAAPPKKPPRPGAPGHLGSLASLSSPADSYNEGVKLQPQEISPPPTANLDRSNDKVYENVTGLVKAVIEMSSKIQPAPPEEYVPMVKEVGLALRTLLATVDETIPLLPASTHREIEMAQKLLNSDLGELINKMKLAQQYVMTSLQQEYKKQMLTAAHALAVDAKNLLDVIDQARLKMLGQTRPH

[4] = system: Fibrinogen (Alexa647-labelled); experiment: Alexa647-fibrinogen binding to printed small molecules – biochemical, small-molecule microarray, 635/667 nm fluorescence, artefact control for SMM control-protein annotation, profiling panel (AID 1131); conditions: fibrinogen-A647 binding fluorescence, higher = more signal;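 also: z-score merges 667 nm fluorescence with per-spot signal-to-noise over triplicate slides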
[5] = molecular target: Follistatin (Homo sapiens) (UniProt P19883); experiment: FST protein binding to printed compounds – biochemical, small-molecule microarray, 635/667 nm fluorescence, primary screen (AID 1132); conditions: 635 nm fluorescence, higher = more signal
Chain of Follistatin (Homo sapiens) (P19883 whole entry, looked up): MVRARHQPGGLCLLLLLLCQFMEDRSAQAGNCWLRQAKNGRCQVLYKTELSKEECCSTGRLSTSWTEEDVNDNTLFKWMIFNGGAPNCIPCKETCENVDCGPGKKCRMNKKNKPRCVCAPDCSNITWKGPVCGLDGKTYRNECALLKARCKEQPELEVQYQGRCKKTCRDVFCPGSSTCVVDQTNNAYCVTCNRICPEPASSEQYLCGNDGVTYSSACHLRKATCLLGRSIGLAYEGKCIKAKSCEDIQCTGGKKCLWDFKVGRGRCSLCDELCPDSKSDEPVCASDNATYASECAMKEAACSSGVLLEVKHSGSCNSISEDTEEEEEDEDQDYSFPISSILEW

[6] = molecular target: Fibroblast growth factor 2 (Homo sapiens) (UniProt P09038); experiment: basic fibroblast growth factor binding to printed compounds – biochemical, small-molecule microarray, 635/667 nm fluorescence, primary screen (AID 1133); conditions: FGF2, fluorescence 635/667, higher = more signal
Chain of Fibroblast growth factor 2 (Homo sapiens) (P09038 whole entry, looked up): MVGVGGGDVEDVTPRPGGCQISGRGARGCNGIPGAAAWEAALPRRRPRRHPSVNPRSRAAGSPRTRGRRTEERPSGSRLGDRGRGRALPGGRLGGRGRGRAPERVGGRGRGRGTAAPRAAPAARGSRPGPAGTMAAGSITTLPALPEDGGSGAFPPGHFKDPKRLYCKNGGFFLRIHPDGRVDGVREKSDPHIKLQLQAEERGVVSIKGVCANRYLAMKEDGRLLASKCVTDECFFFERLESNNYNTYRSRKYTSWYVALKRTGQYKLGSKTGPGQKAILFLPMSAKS

[7] = JC-1 mitochondrial potential readout, lung cancer cells – cell-based, A549, JC-1 fluorescence, basal, 24 h, 100 nL, profiling panel (AID 1138); conditions: higher = more signal;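 also: A549 lung adenocarcinoma cells under basal conditions with no added stimulus; test concentration not given here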
Lefty1 = Lefty1 protein binding to printed compounds – biochemical, small-molecule microarray, 635/667 nm fluorescence, primary screen (AID 1139); conditions: fluorescence 635/667, higher = more signal
[8] = system: wheat germ agglutinin (Triticum aestivum), Alexa647-labelled; experiment: Alexa647-WGA lectin binding to printed small molecules – biochemical, small-molecule microarray, 635/667 nm fluorescence, artefact control for SMM control-protein annotation, profiling panel (AID 1140); conditions: WGA-A647 binding, 635 nm fluorescence, higher = more signal;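 also: score merges 667 nm feature emission with signal to noise over triplicate slides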
[9] = molecular target: Luciferin 4-monooxygenase (Photinus pyralis) (UniProt P08659); experiment: inhibition of purified Photinus pyralis luciferase – biochemical, luminescence, purified enzyme, 2006 set, primary screen (AID 1141); conditions: purified firefly luciferase, SteadyGlo luminescence, 30 min; higher = more signal, called active from +8 up or from −8 down;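 also: cell-free assay with purified firefly luciferase at 100 ng per well in PBS; test concentration not given here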
Chain of Luciferin 4-monooxygenase (Photinus pyralis) (P08659 whole entry, looked up): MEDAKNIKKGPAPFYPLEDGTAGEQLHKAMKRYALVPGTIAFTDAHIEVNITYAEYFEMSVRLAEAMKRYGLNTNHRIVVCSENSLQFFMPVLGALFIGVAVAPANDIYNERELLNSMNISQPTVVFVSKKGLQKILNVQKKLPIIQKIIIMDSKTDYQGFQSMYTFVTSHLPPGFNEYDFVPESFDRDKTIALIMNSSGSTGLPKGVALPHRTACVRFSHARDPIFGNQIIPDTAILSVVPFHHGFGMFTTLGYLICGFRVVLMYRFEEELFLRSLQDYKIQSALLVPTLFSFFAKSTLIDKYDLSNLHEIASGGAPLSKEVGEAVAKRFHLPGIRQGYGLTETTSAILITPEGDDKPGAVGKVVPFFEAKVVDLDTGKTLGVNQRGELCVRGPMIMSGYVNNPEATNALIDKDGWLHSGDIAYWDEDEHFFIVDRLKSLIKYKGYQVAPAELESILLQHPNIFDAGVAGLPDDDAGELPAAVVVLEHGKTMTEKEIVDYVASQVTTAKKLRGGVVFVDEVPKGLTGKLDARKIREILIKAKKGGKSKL

[10] = system: Wnt5a (protein binding on small-molecule microarray); experiment: small molecules binding Wnt5a protein – biophysical, small-molecule microarray, 635/667 nm fluorescence, primary screen (AID 1142); conditions: 635 nm fluorescence, higher = more signal;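 also: fluorescence read at 667 nm with signal to noise per printed feature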
[11] = ATP-based viability of Huh7 replicon cells – cell-based, CellTiter-Glo luminescence, basal, 48 h, cytotoxicity control for HCV replication inhibitor project, primary screen (AID 1143); conditions: higher = more signal, called active from +8 up or from −8 down;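 also: Huh7 hepatoma cells carrying a hepatitis C replication reporter with no stimulus; test concentration not given here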
[12] = Pseudomonas biofilm growth suppression – PAO1 strain, BacTiter-Glo luminescence, LB-PBS, primary screen (AID 1144); conditions: P. aeruginosa PAO1 biofilm, 12 h, higher = more signal
[13] = basal CRE-LacZ reporter activity in PC12 – cell-based, unstimulated, primary screen (AID 1145); conditions: no forskolin, luminescence, 4.5 h, higher = more signal, called active from +8 up or from −8 down
[14] = forskolin-driven CRE-LacZ activity in PC12 – cell-based, CRE-LacZ reporter, forskolin-stimulated, primary screen (AID 1146); conditions: luminescence, 4.5 h, higher = more signal, called active from +8 up or from −8 down;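 also: PC12 cells with 6xCRE LacZ reporter stimulated by forskolin 10 µM; beta-galactosidase reporter signal reflecting CREB driven transcription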
[15] = molecular target: Streptavidin (Streptomyces avidinii) (UniProt P22629); experiment: compounds binding control protein streptavidin – biophysical, small-molecule microarray, 635/667 nm fluorescence, artefact control for SMM compound annotation, primary screen (AID 1147); conditions: higher = more signal;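 also: signal reflects streptavidin binding to arrayed compounds as a control protein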
Chain of Streptavidin (Streptomyces avidinii) (P22629 whole entry, looked up): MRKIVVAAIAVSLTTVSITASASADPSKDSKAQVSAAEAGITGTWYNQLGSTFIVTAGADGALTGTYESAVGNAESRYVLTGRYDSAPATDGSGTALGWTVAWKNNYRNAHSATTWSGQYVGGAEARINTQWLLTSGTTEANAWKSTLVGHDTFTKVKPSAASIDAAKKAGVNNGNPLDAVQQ

[16] = probe aInhba binding on compound microarray – biochemical, small-molecule microarray, 635/667 nm fluorescence, primary screen (AID 1148); conditions: higher = more signal;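 also: score merges 667nm spot fluorescence with signal-to-noise for antibody binding to printed compounds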
Torsin-1A (Homo sapiens) [17] = molecular target: Torsin-1A (Homo sapiens) (UniProt O14656); experiment: TOR1A wild-type binding on microarray – cell lysate, small-molecule microarray, lysate, 635/667 nm, primary screen (AID 1149); conditions: COS7 hTOR1A-WT lysate, 635 nm fluorescence, higher = more signal
Chain of Torsin-1A (Homo sapiens) (O14656 whole entry, looked up): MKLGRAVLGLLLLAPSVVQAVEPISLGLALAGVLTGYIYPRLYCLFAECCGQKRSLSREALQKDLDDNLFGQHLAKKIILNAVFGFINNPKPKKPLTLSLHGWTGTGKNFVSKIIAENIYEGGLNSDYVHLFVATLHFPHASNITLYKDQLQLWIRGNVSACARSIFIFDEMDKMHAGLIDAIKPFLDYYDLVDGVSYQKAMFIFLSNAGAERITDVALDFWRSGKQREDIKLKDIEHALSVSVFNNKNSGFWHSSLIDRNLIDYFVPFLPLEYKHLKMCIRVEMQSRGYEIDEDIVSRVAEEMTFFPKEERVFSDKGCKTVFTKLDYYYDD

Torsin-1A (Homo sapiens) [18] = molecular target: Torsin-1A (Homo sapiens) (UniProt O14656); experiment: torsin A mutant lysate binding on microarrays – cell lysate, small-molecule microarray, COS7 lysate, 635/667 nm fluorescence, primary screen (AID 1150); conditions: COS7 hTOR1A mutant lysate, 635 nm fluorescence, higher = more signal;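 also: score pools 667 nm emission and signal to noise measuring lysate protein binding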
[19] = system: Sonic hedgehog protein (Shh); experiment: Sonic hedgehog microarray binding compounds – biochemical, small-molecule microarray, 635/667 nm fluorescence, primary screen (AID 1151); conditions: 635 nm fluorescence, higher = more signal;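 also: Shh protein binding to compounds spotted on small-molecule microarray slides; score combines spot fluorescence intensity with signal-to-noise across triplicate slides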

| SMILES | composite z-score [1] | composite z-score [2] | composite z-score [3] | composite z-score [4] | composite z-score [5] | composite z-score [6] | z-score [7] | composite z-score (Lefty1) | composite z-score [8] | z-score [9] | composite z-score [10] | z-score [11] | z-score [12] | z-score [13] | z-score [14] | composite z-score [15] | composite z-score [16] | composite z-score (Torsin-1A (Homo sapiens) [17]) | composite z-score (Torsin-1A (Homo sapiens) [18]) | composite z-score [19] |
| --- | --- | --- | --- | --- | --- | --- | --- | --- | --- | --- | --- | --- | --- | --- | --- | --- | --- | --- | --- | --- |
| CCCc1cccc(=O)o1 | 0.439 | 0.799 | 0.106 | 0.915 | 0.793 | 0.223 | 0.352 | 0.614 | 0.782 | 2.08 (inactive) | 0.0303 | -1.62 (inactive) | -0.848 (inactive) | -0.574 (inactive) | 0.646 (inactive) | 0.216 | -0.128 | 1.08 | 0.5 | 0.542 |
| C=CC[C@@]1(C(=O)O)N=C(c2ccc(OCCCO)cc2)O[C@@H]1c1ccccc1 | 3.53 | 1.15 | 0.3 | -0.184 | -0.759 | -0.893 | 0.959 | -0.726 | 1.27 | -0.171 (inactive) | 1.45 | 0.0076 (inactive) | -0.385 (inactive) | -0.491 (inactive) | -1.2 (inactive) | -1.72 | -0.231 | 4.37 | 4.32 | -0.198 |
| Cc1ccc(S[C@]2(C(=O)O)CC(=O)N(Cc3ccccc3Cl)[C@@H]2c2ccc(CO)cc2)cc1 | -0.24 | -0.558 | -0.299 | -0.271 | -0.83 | -0.26 | -0.939 | -1.26 | 0.478 | -0.999 (inactive) | 0.0044 | -1.55 (inactive) | 0.596 (inactive) | 0.441 (inactive) | 1.27 (inactive) | -0.868 | -0.0791 | -0.951 | 0.822 | -0.259 |
| O=C1c2ccccc2[C@](Cc2ccccc2I)(C(=O)NCc2ccccc2)[C@H](c2ccc(CO)cc2)N1C1CCCCC1 | 2.68 | 1.2 | 0.699 | 0.945 | 1.54 | 1.93 | -0.0853 | 1.42 | 1.04 | -0.0828 (inactive) | 0.52 | -4.84 (inactive) | -0.479 (inactive) | 0.0655 (inactive) | -0.183 (inactive) | 1.71 | 0.295 | 0.326 | 0.489 | 1.75 |

— PubChem BioAssay
